Source: PubChem (National Center for Advancing Translational Sciences (NCATS))
Sm TGR block = S. mansoni TGR enzyme inhibition. Q962Y6. purified TGR, DTNB reduction, TNB absorbance 405 nm. Potency, µM (series often up to 114 µM), most hits filed as inhibitors. 360,000 tested, 3% active; active means well fitted inhibition curve with a large enough effect; inconclusive means small, poorly fitted or top-dose-only effect; inactive means no such curve, though single readings can be large or run the other way; further: nearly all actives have a fitted effect of over 60% in size
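TGR 20 nM + NADPH 100 uM (dispensed conc.), cpd preinc 15 min RT; start with NADPH (500 uM addition) then DTNB (15 mM addition). Kinetic TNB absorbance, 405 nm filter. Four-parameter Hill fit across titration.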
CHX counter = affects cycloheximide protein synthesis inhibition readout, counter-screen; cell reporter, cycloheximide protein synthesis inhibition counterscreen; max response, %; 300,000 tested, 12% active; in the data active means max response mostly above about 13%, no sharp cut-off; inactive means mostly below about 14%; further: read at 38.3 µM for the half of the compounds with a filed dose
FMDV inh = foot and mouth disease virus antiviral activity; FMDV antiviral cell-based qHTS; Potency, µM (series often up to 57.9 µM), most hits filed as inhibitors; 410,000 tested, 1.2% active; AID 1159524; calls by dose curve; tested in HEK293T cells; further: read-out not given here; nearly all actives have a fitted effect of over 45% in size
Shiga toxin inh = inhibitors of Shiga toxin in Vero cells; inhibition, % at 38.7 µM; 290,000 tested, 9.2% active; Vero cells, Shiga toxin protein synthesis inhibition reporter; AID 2315; in the data active means inhibition mostly above about 28%, no sharp cut-off; inactive means mostly below about 43%
Hits are given with their value; – = inactive; ? = inconclusive; · = no result given; + = active, no number; ! = a repeat was not active. Shown are actives, neighbours in structure and some others; about 12% of the full set was active somewhere.

SMILES	Sm TGR block	CHX counter	FMDV inh	Shiga toxin inh
COc1ccc(Cc2nc3ccc(C(=O)NCC4COCCO4)cc3o2)cc1OC (stereo not given)	–	34	–	–
COC(=O)c1ccccc1NC(=O)Cn1c(=O)n(CCC(=O)NCc2ccc3c(c2)OCO3)c(=O)c2ccccc21	–	·	–	·
CN(C)S(=O)(=O)c1cccc(NC(=O)COC(=O)/C=C/c2ccc3c(c2)OCO3)c1	–	16.4	–	–
COc1cc(C(CC(=O)NCc2ccccc2Cl)N2Cc3ccccc3C2=O)cc(OC)c1OC (stereo not given)	–	·	–	·
O=C(Nc1c(Cl)ccc2nsnc12)c1ccc([N+](=O)[O-])o1	?	41	–	51
CC(C)(C)NC(=O)COC(=O)/C=C/c1ccc(F)cc1	–	24.0	–	–
CCOC(=O)c1c(N)sc2c1CCN(Cc1ccccc1)C2	·	–	·	–
Cc1ccc(Nc2nnc(SCC3CCCCO3)s2)cc1 (stereo not given)	–	41	–	54
Cc1cccc(CN2CCC(CNC(=O)c3c(C)oc4ncnc(N5CCCCC5)c34)CC2)c1	–	·	–	·
Cc1cc(C(=O)Cn2nnc(-c3ccc(Cl)cc3)n2)c(C)n1CC1CCCO1 (stereo not given)	–	16.6	·	–
Cc1nc([N+](=O)[O-])c(Sc2nc3ccccc3[nH]2)n1Cc1ccccc1	20µM	–	?	–
O=C(N/N=C/c1ccoc1)c1ccccc1O	–	29.0	–	–
CCC(C)S(=O)(=O)c1oc(-c2cccs2)nc1S(=O)(=O)c1ccccc1 (stereo not given)	0.71µM	·	28µM	·
CCCSC1=N/C(=C\C=C\c2ccco2)C(=O)S1	32µM	–	–	–
COC(=O)c1ccc(COC(=O)c2ccc(N(C)C)cc2)cc1	–	41	·	65
CC(=O)c1ccc(Nc2ccc(-c3ccccc3C)nn2)cc1	·	54.6	–	106.6
O=C(O)CSc1nnc(COc2ccccc2)n1-c1ccccc1	–	–	–	–
CCOC(=O)c1cnc2ccc(OCC)cc2c1NCc1ccccc1	–	19	?	42
CCCOc1ccc(NC(=O)CC2C(=O)N(c3ccc(Cl)cc3)C(=O)N2CCc2ccncc2)cc1 (stereo not given)	–	·	–	·
COc1ccc(OCc2cc(C(=O)NCCN3CCCc4ccccc43)no2)c(Cl)c1	–	16	–	–
CC(=O)Nc1ccc(NC(=O)c2nc(SCc3ccccc3C)ncc2Cl)cc1	–	·	–	·
O=C(CSc1nnc(NC(=O)C2CC2)s1)Nc1cccc(F)c1	–	21	–	–
Cc1cc2c(c(-c3nc4ccccc4s3)c1)OC(CNC(=O)c1occc1C)C2 (stereo not given)	·	·	–	·
CC(=O)Nc1ccc(C(=O)CSc2nnnn2C(C)C)cc1	–	21.3	–	80.5
CCN(CC)C(=O)c1nn(-c2ccc(OC)cc2)c(=O)c2c(N)scc12	·	–	·	–
SMILES	Sm TGR block	CHX counter	FMDV inh	Shiga toxin inh
CCOc1ncccc1C(=O)OCC(=O)NCc1cccs1	·	·	–	·
CCOc1ccc(N2CSC3=C(C#N)C(c4ccco4)CC(=O)N3C2)cc1 (stereo not given)	25µM	–	–	–
CC(OC(=O)/C=C/c1ccco1)C(=O)NC1CCCCC1 (stereo not given)	·	·	–	·
CC(=O)c1ccc(F)c(-c2cc(C)cc3c2OC(CNC(=O)C[C@@H]2C[C@@H](C)NC(=S)N2)C3)c1 (stereo not given in full)	·	·	–	·
O=C(NCCc1cccs1)c1ccc(Cn2c(SCc3ccccc3)nc3cccnc32)cc1	–	·	–	·
CCc1ccc(C(=O)c2cn(CC(=O)Nc3ccc(OC)c(Cl)c3)c3nc(C)ccc3c2=O)cc1	–	·	–	·
N#CCOc1ccc2oc(-c3ccco3)cc(=O)c2c1	–	–	·	–
O=C(/C=C/C=C/c1ccccc1)CC1(O)C(=O)Nc2ccccc21 (stereo not given)	?	19	?	–
COc1cc(/C=C/c2nc(C#N)c(N3CCCCCC3)o2)cc(OC)c1OC	–	·	–	·
COc1ccc(OCc2cc(C(=O)NCCN3CCCC(O)C3)no2)c(Cl)c1 (stereo not given)	?	–	–	–
Cc1cccc(N2CCc3c2nc2ccc(Br)cc2c3N)c1	–	16	·	–
CCOC(=O)c1nc(NCc2ccccc2)c2ccccc2n1	–	40	–	116
COc1cc(C(=O)Oc2cccc(Nc3ncnc4ccccc34)c2)cc(OC)c1OC	–	–	·	–
CN(C)c1ccc(-c2ccncc2)cc1	–	–	·	–
O=C(c1ccncc1)c1ccc(N2CCN(C3CC(=O)N(Cc4cccs4)C3=O)CC2)cc1 (stereo not given)	?	–	25.1µM	–
C=CCN1C(=O)/C(=C/c2ccc(N3CCOCC3)o2)C(=O)NC1=S	?	–	–	–
N/C(=N/OC(=O)c1ccccc1F)c1nonc1N	·	35	–	64
CCN1CCN(C(CNC(=O)c2ccc3c(c2)OCO3)c2cccnc2)CC1 (stereo not given)	–	20.3	–	–
COc1cc(OC)cc(-c2nc3n(n2)C(c2ccccc2F)C(C(=O)Nc2cccnc2)=C(C)N3)c1 (stereo not given)	–	·	–	·
Cc1cccc(C)c1NC(=O)CSc1n[nH]c(=O)n1C1CC1	·	·	–	·
Cc1ccc(N=Nc2c(O)c3ccccc3[nH]c2=O)c(S(=O)(=O)N(C)C)c1	–	38.1	·	42.8
Cc1ccc(CN2CCSc3ccc(C(=O)NCc4ccc(OC(C)C)cc4)cc32)cc1	–	·	–	·
O=C(Nc1nnc(CCc2ccccc2)s1)c1cccs1	–	–	–	–
COc1ccc(C(=O)/C=C/Nc2cc(C)on2)cc1	–	47	·	65
Cc1[nH]c2ccccc2c1/C=N/NC(=O)CNC(=O)c1ccco1	–	–	–	–
SMILES	Sm TGR block	CHX counter	FMDV inh	Shiga toxin inh
CCCCn1cc(S(=O)(=O)c2cc(C)ccc2C)c(=O)c2cc(F)c(F)cc21	–	·	–	·
Cc1cc(C)nc(SCc2nnc(SCC(=O)Nc3ccc(C)c(C)c3)n2Cc2ccco2)n1	?	–	–	–
CC(Oc1ccccc1)C(=O)Nc1nnc(C2CCCCC2)s1 (stereo not given)	–	49	–	130
Cc1ccc(OC(=O)c2cccc(S(=O)(=O)N3CCCC3)c2)c(-n2nc3ccccc3n2)c1	–	69	–	+
COc1ccccc1C(=O)NC(=Nc1nc2ccccc2o1)NC(=O)c1ccccc1OC	–	17	–	22
COc1ccc(/C=C/C(=O)Nc2cc(C)on2)cc1	–	42	–	107
COc1ccc(-c2oc3cccnc3c2-c2ccc(OC)nc2)cc1	–	25	?	22
O=C(NCCc1ccccc1)C1CCN(c2ncnc3c2nc2n3CCCCC2)CC1	–	·	–	·
COCc1nc2ccccc2n1CCOc1cccc(C)c1	–	·	–	·
CC(C)c1ccc(NC2CCCN(C(=O)c3ccc(N4CCOCC4)cc3)C2)cc1 (stereo not given)	–	–	28µM	–
N=c1n(CCN2CCCCC2)c2ccccc2n1CC(O)COc1ccccc1 (stereo not given)	–	–	39.8µM!	–
CC(C)CNC(=O)CSc1nc(-c2cccs2)cc(C(F)(F)F)n1	–	–	?	–
O=C(CSc1nccn1Cc1ccccc1)Nc1ccc2c(c1)OCCO2	–	·	–	·
Nc1nnnn1/N=C/C(Br)=C/c1ccccc1	–	68	14µM	176
